# Results: PubChem BioAssay (NCATS)
# Results filed as inconclusive are left out. Activity calls are given as the source filed them. Unless noted, calls follow the shape of the dose curve; as a rule, active = well fitted inhibition curve with a large enough effect; inconclusive = small, poorly fitted or top-dose-only effect; inactive = flat fitted curve, though single readings scatter.
# Assays:
# [1] = qHTS drug screen for cell cycle checkpoint inhibitors in PARPi-resistant BRCA-mutant ovarian cancer cell lines. (AID 1963452; calls by dose curve); details: PEO1/OlaR viability, CellTiter-Glo luminescence, 96 h; for Z-AUC: stronger effect = lower value
# Procedure, shortened: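 PEO1, PEO4 and PEO1/OlaR ovarian cancer cells, 600 per well, exposed 96 h at 37C to a dilution series. Viability read by CellTiter-Glo luminescence, normalized to DMSO and empty wells; activity summarized as Z-AUC.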
# [2] = qHTS profiling for inhibitors of Plasmodium falciparum proliferation (AID 504749); also: nearly all actives have a fitted effect of over 60% in size;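 as to activity, negative = inhibition: 0% = DMSO vehicle and full inhibition = artemisinin control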; details: P. falciparum in erythrocytes, SYBR Green DNA, 72 h
# Procedure, shortened: (§1)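 Readout was DNA-dye fluorescence from lysed cultures, ex 485/em 535 nm. Parasitized red cells had grown 72 h with compound; data scaled between 0.29 uM artemisinin and DMSO wells and corrected using vehicle-only plates.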
# 3D7 = assay: as above; details: P. falciparum in erythrocytes, SYBR Green DNA, 72 h; series mostly up to 28.7 µM
# Procedure, shortened: as §1
# 7G8 = assay: as above; details: P. falciparum in erythrocytes, SYBR Green DNA, 72 h; series mostly up to 28.7 µM
# Procedure, shortened: as §1
# AA1029 = assay: as above; details: P. falciparum in erythrocytes, SYBR Green DNA, 72 h; series mostly up to 28.7 µM
# Procedure, shortened: as §1
# AS120 = assay: as above; details: P. falciparum in erythrocytes, SYBR Green DNA, 72 h; series mostly up to 28.7 µM
# Procedure, shortened: as §1
# ATS189 = assay: as above; details: P. falciparum in erythrocytes, SYBR Green DNA, 72 h; series mostly up to 28.7 µM
# Procedure, shortened: as §1
# ATS95 = assay: as above; details: P. falciparum in erythrocytes, SYBR Green DNA, 72 h; series mostly up to 28.7 µM
# Procedure, shortened: as §1
# C2A = assay: as above; details: P. falciparum in erythrocytes, SYBR Green DNA, 72 h; series mostly up to 28.7 µM
# Procedure, shortened: as §1
# CP185 = assay: as above; details: P. falciparum in erythrocytes, SYBR Green DNA, 72 h; series mostly up to 28.7 µM
# Procedure, shortened: as §1
# CP191 = assay: as above; details: P. falciparum in erythrocytes, SYBR Green DNA, 72 h; series mostly up to 28.7 µM
# Procedure, shortened: as §1
# CP192 = assay: as above; details: P. falciparum in erythrocytes, SYBR Green DNA, 72 h; series mostly up to 28.7 µM
# Procedure, shortened: as §1
# CP194 = assay: as above; details: P. falciparum in erythrocytes, SYBR Green DNA, 72 h; series mostly up to 28.7 µM
# Procedure, shortened: as §1
# CP201 = assay: as above; details: P. falciparum in erythrocytes, SYBR Green DNA, 72 h; series mostly up to 28.7 µM
# Procedure, shortened: as §1
# CP211 = assay: as above; details: P. falciparum in erythrocytes, SYBR Green DNA, 72 h; series mostly up to 28.7 µM
# Procedure, shortened: as §1
# CP215 = assay: as above; details: P. falciparum in erythrocytes, SYBR Green DNA, 72 h; series mostly up to 28.7 µM
# Procedure, shortened: as §1
# CP217 = assay: as above; details: P. falciparum in erythrocytes, SYBR Green DNA, 72 h; series mostly up to 28.7 µM
# Procedure, shortened: as §1
# [3] = qHTS for identification of novel therapeutic agents for treatment of microphthalmiaassociated transcription factor (MiT) renal cell carcinoma (RCC) (AID 1963991; calls by dose curve); details: CellTiter-Glo, 48 h; for z-score: stronger effect = lower value; for Potency: active = Z-AUC below -0.8 in all three lines
# Procedure, shortened: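 Three TFE3-fusion RCC lines (UOK109, UOK124, UOK145), 500 cells/well in complete medium, were treated with MIPE 4.0 compounds for 48 hours at 37 C. Viability was by CellTiter-Glo luminescence, normalized to DMSO (100%) and empty wells (0%); curves fitted over 11 concentrations.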
# CP237 = assay: qHTS profiling for inhibitors of Plasmodium falciparum proliferation (AID 504749); also: nearly all actives have a fitted effect of over 60% in size;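 as to activity, negative = inhibition: 0% = DMSO vehicle and full inhibition = artemisinin control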; details: P. falciparum in erythrocytes, SYBR Green DNA, 72 h; series mostly up to 28.7 µM
# Procedure, shortened: as §1
# [4] = measured here: PEO1 parental Z-AUC
# [5] = at 28.7 µM (top of the series), parasite line A
# [6] = at 28.7 µM (top of the series), parasite line B
# [7] = TFE3-RCC UOK109 viability, measured here: UOK109 Z-AUC
# [8] = TFE3-RCC viability, measured here: UOK124 Z-AUC
# [9] = TFE3-RCC viability, measured here: UOK145 Z-AUC
# Potency is read from the fitted curve at half-maximal effect.
structure (smiles),measurement,setting,value
COc1cc2c(cc1OC)CC(=O)N(CCCN(C)C[C@H]1Cc3cc(OC)c(OC)cc31)CC2,Z-AUC,[1],0.967 (inactive)
same,Z-AUC,[1]; [4],0.523
same,Z-AUC,[1]; measured here: PEO4 Z-AUC,0.443
same,"activity, negative = inhibition",[2]; [5],-2.12% (inactive)
same,"activity, negative = inhibition",[2]; [6],-3.25% (inactive)
same,Potency,3D7,inactive
same,Potency,7G8,11.2 µM (active)
same,Potency,AA1029,inactive
same,Potency,AS120,inactive
same,Potency,ATS189,inactive
same,Potency,ATS95,inactive
same,Potency,C2A,inactive
same,outcome,CP185,inactive
same,outcome,CP191,inactive
same,Potency,CP192,inactive
same,Potency,CP194,inactive
same,Potency,CP201,inactive
same,Potency,CP211,inactive
same,Potency,CP215,inactive
same,Potency,CP217,inactive
CC(NCCc1ccc(O)cc1)C(O)c1ccc(O)cc1 (stereo not drawn),Z-AUC,[1],-0.504 (inactive)
same,Z-AUC,[1]; [4],0.762
same,Z-AUC,[1]; measured here: PEO4 Z-AUC,0.7
same,z-score,[3]; [7],0.72
same,z-score,[3]; [8],0.96
same,z-score,[3]; [9],2.38
CN1CCN2c3ncccc3Cc3ccccc3C2C1 (stereo not drawn),Z-AUC,[1],-0.118 (inactive)
same,Z-AUC,[1]; [4],-0.0867
same,Z-AUC,[1]; measured here: PEO4 Z-AUC,0.472
same,z-score,[3]; [7],0.418
same,z-score,[3]; [8],0.445
same,z-score,[3]; [9],0.581
same,"activity, negative = inhibition",[2]; [5],-2.79% (inactive)
same,"activity, negative = inhibition",[2]; [6],7.38% (inactive)
same,Potency,3D7,inactive
same,Potency,7G8,11.2 µM (active)
same,Potency,ATS189,inactive
same,Potency,C2A,inactive
same,outcome,CP185,inactive
same,outcome,CP191,inactive
same,Potency,CP201,inactive
same,Potency,CP215,inactive
same,Potency,CP217,inactive
same,Potency,CP237,inactive
N#CC(c1ccc(Cl)cc1)c1c(Cl)cc(-n2ncc(=O)[nH]c2=O)cc1Cl (stereo not drawn),Z-AUC,[1],-0.392 (inactive)
same,Z-AUC,[1]; [4],-1.19
same,Z-AUC,[1]; measured here: PEO4 Z-AUC,-1.22
same,"activity, negative = inhibition",[2]; [5],-9.47% (inactive)
same,"activity, negative = inhibition",[2]; [6],-1.8% (inactive)
same,Potency,3D7,inactive
same,Potency,AA1029,inactive
same,Potency,AS120,inactive
same,Potency,ATS189,inactive
same,Potency,ATS95,inactive
same,Potency,C2A,inactive
same,outcome,CP185,inactive
same,outcome,CP191,inactive
same,Potency,CP192,inactive
same,Potency,CP194,inactive
same,Potency,CP201,inactive
same,Potency,CP211,inactive
same,Potency,CP215,inactive
same,Potency,CP217,inactive
same,Potency,CP237,inactive
N=C1SC(=Cc2ccc(-c3ccc4c(c3)C(=O)NC4=O)o2)C(=O)N1c1ccc(Br)cc1,z-score,[3]; [7],0.374
same,z-score,[3]; [8],0.836
same,z-score,[3]; [9],0.868
O=C(O)c1nc(=O)[nH]c(=O)[nH]1,Z-AUC,[1],0.306 (inactive)
same,Z-AUC,[1]; [4],-0.133
same,Z-AUC,[1]; measured here: PEO4 Z-AUC,-0.258
same,z-score,[3]; [7],1.29
same,z-score,[3]; [8],0.587
same,z-score,[3]; [9],1.2
same,"activity, negative = inhibition",[2]; [5],-16.8% (inactive)
same,"activity, negative = inhibition",[2]; [6],-28.2% (inactive)
same,Potency,3D7,inactive
same,Potency,7G8,inactive
same,Potency,AA1029,inactive
same,Potency,AS120,inactive
same,Potency,ATS189,inactive
same,Potency,ATS95,inactive
same,Potency,C2A,inactive
same,outcome,CP185,inactive
same,outcome,CP191,inactive
same,Potency,CP192,inactive
same,Potency,CP194,inactive
same,Potency,CP201,inactive
same,Potency,CP211,inactive
same,Potency,CP217,inactive
same,Potency,CP237,inactive
Nc1ccc(-c2ccc3ncc4ccc(=O)n(-c5cccc(C(F)(F)F)c5)c4c3c2)cn1,Z-AUC,[1],-1.37 (inactive)
same,Z-AUC,[1]; [4],-2.21
same,Z-AUC,[1]; measured here: PEO4 Z-AUC,-1.55
same,Potency,[3]; TFE3-RCC UOK109 viability,3.32 µM (active)
same,z-score,[3]; [7],-2.43
same,z-score,[3]; [8],-4.62
same,z-score,[3]; [9],-4.33
N#Cc1c(N(CC(=O)O)CC(=O)O)sc(C(=O)O)c1CC(=O)O,Z-AUC,[1],0.439 (inactive)
same,Z-AUC,[1]; [4],0.76
same,Z-AUC,[1]; measured here: PEO4 Z-AUC,0.481
same,z-score,[3]; [7],0.286
same,z-score,[3]; [8],0.354
same,z-score,[3]; [9],0.00458
same,"activity, negative = inhibition",[2]; [5],12.6% (inactive)
same,"activity, negative = inhibition",[2]; [6],0.836% (inactive)
same,Potency,3D7,inactive
same,Potency,7G8,inactive
same,Potency,AA1029,inactive
same,Potency,AS120,inactive
same,Potency,ATS189,inactive
same,Potency,ATS95,inactive
same,Potency,C2A,inactive
same,outcome,CP185,inactive
same,outcome,CP191,inactive
same,Potency,CP192,inactive
same,Potency,CP194,inactive
same,Potency,CP201,inactive
same,Potency,CP211,inactive
same,Potency,CP215,inactive
same,Potency,CP217,inactive
same,Potency,CP237,inactive
COc1cccc(OC)c1-c1cc(C(=O)NC2(C(=O)O)C3CC4CC(C3)CC2C4)nn1-c1ccnc2cc(Cl)ccc12 (stereo not drawn),Z-AUC,[1],1.24 (inactive)
same,Z-AUC,[1]; [4],0.986
same,Z-AUC,[1]; measured here: PEO4 Z-AUC,1.12
same,z-score,[3]; [7],1.18
same,z-score,[3]; [8],0.441
same,z-score,[3]; [9],0.707
Cc1nc2c([nH]1)CCN(C(=O)c1ccc(NC(=O)c3ccccc3-c3ccccc3)cc1)c1ccccc1-2,Z-AUC,[1],0.604 (inactive)
same,Z-AUC,[1]; [4],0.56
same,Z-AUC,[1]; measured here: PEO4 Z-AUC,0.851
same,z-score,[3]; [7],-0.104
same,z-score,[3]; [8],0.486
same,z-score,[3]; [9],0.369
CCC[C@H](Nc1nc(-c2ccc(NC(=O)NCC)c(OC)c2)ncc1C)c1cccnc1,Potency,[1],0.0087 µM (active)
same,Z-AUC,[1]; [4],-2.97
same,Z-AUC,[1]; measured here: PEO4 Z-AUC,-3.47
same,Potency,[3]; TFE3-RCC UOK109 viability,0.0372 µM (active)
same,z-score,[3]; [7],-2.33
same,z-score,[3]; [8],-3.81
same,z-score,[3]; [9],-2.31
C=C1c2cccc(O)c2C(O)=C2C(=O)[C@@]3(O)C(O)=C(C(N)=O)C(=O)[C@@H](N(C)C)[C@@H]3[C@@H](O)[C@H]12,Z-AUC,[1],-0.114 (inactive)
same,Z-AUC,[1]; [4],-0.453
same,Z-AUC,[1]; measured here: PEO4 Z-AUC,-0.502
same,"activity, negative = inhibition","[2]; at 12.8 µM (top of the series), parasite line A",-22.9% (inactive)
same,"activity, negative = inhibition","[2]; at 12.8 µM (top of the series), parasite line B",-19.4% (inactive)
same,Potency,3D7,inactive
same,Potency,AA1029,inactive
same,Potency,AS120,inactive
same,Potency,ATS189,inactive
same,Potency,ATS95,inactive
same,Potency,C2A,inactive
same,outcome,CP185,inactive
same,outcome,CP191,inactive
same,Potency,CP192,inactive
same,Potency,CP194,inactive
same,Potency,CP201,inactive
same,Potency,CP211,inactive
same,Potency,CP215,inactive
same,Potency,CP217,inactive
CCCCC[C@H](O)C=C[C@H]1[C@H](O)CC(=O)[C@H]1CC=CCCCC(=O)O,Z-AUC,[1],1.09 (inactive)
same,Z-AUC,[1]; [4],0.516
same,Z-AUC,[1]; measured here: PEO4 Z-AUC,0.73
same,z-score,[3]; [7],1.12
same,z-score,[3]; [8],0.597
same,z-score,[3]; [9],0.962
CC(C)c1onc(-c2c(Cl)cccc2Cl)c1COc1ccc(C=Cc2cccc(C(=O)O)c2)c(Cl)c1,z-score,[3]; [7],0.965
same,z-score,[3]; [8],0.847
same,z-score,[3]; [9],0.507
